From PubChem BioAssay AID504834 (National Center for Advancing Translational Sciences (NCATS), 2011)
Hit rate of the full screen: of about 320,000 compounds, about 22,000 (6.9%) were called active. Roughly 27% stayed inconclusive and do not appear here. What follows is part of a selection rich in actives, with near analogues and random picks from the rest. A number with no mark means an inactive call. The call rests on the fitted dose curve; in most records, active means well fitted inhibition curve with a large enough effect; inconclusive means small, poorly fitted or top-dose-only effect, or another doubt; inactive means no such curve, though single readings can be large or run the other way.

Experiment: Primary qHTS for delayed death inhibitors of the malarial parasite plastid, 96 hour incubation
Settings: P. falciparum luciferase reporter growth; series mostly up to 28.7 µM; activity change, negative = inhibition: at the top concentration
In short: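 Two-generation exposure (96 h) targets delayed-death phenotype. Reporter parasites carrying integrated firefly luciferase, in red cells at 2% hematocrit and 0.05% parasitemia final, kept at 37 C, 5% CO2; luminescence loss indicates inhibition.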
On the % scale 0 is the no-effect control and ±100 the full control effect; potency means the concentration at half of the fitted maximal effect.

| Compound | activity change, negative = inhibition [%] | Potency |
| --- | --- | --- |
| O=C(CNC(=O)c1ccccc1F)c1ccc(Br)cc1 | 68.4 | – |
| COc1ccccc1C1C(C(N)=O)=C(C)Nc2nc(CCCO)nn21 (stereo not drawn) | 9.37 | – |
| COCCN1C(=O)C(=O)/C(=C(/O)c2ccc(S(=O)(=O)N3CCOCC3)cc2)C1c1ccc(OC)c(OC)c1 (stereo not drawn) | -24.2 | – |
| Cn1nnnc1SCC(=O)Nc1ccccc1C(=O)NC1CC1 | 11.2 | – |
| CCc1ccc(S(=O)(=O)NCC(O)COc2ccc(OC)cc2)cc1 (stereo not drawn) | 30.5 | – |
| O=C(/C=C/c1cccs1)c1cc(Cl)ccc1OC(=O)N1CCOCC1 | – | 8.28 µM (active) |
| COc1ccc(NC(=O)CN2C(=O)COc3ccc(S(=O)(=O)N4CCOCC4)cc32)cc1 | -0.78 | – |
| O=C(CN1C(=O)COc2ccccc21)Nc1ccc(F)cc1 | – | 1.47 µM (active) |
| Cc1cc(C)c(S(=O)(=O)n2cc(C(C)C(N)C(=O)O)c3ccccc32)c(C)c1 (stereo not drawn) | 10.6 | – |
| CCOc1cc(C2C(C(=O)c3ccco3)=C(O)C(=O)N2Cc2ccccc2)ccc1O (stereo not drawn) | 10.9 | – |
| O=C(COC(=O)CNS(=O)(=O)c1ccc(F)c(F)c1F)NC1CCCC1 | 15 | – |
| Clc1ccc(C2=CSC3=Nc4cccc5cccc(c45)N23)cc1 | – | 3.7 µM (active) |
| O=c1[nH]c2ccc(S(=O)(=O)N3CCCC3)cc2[nH]1 | 35.6 | – |
| CCCCOC(=O)c1[nH]c(C)c(C(=O)OC)c1C | -31.2 | – |
| CN(C)S(=O)(=O)c1cccc(-c2nn(-c3ccccc3)cc2/C=C2\SC(=S)N(CC(=O)O)C2=O)c1 | -27.3 | – |
| Cc1cc(C)n2nc(C(=O)OCC(=O)N(CCC#N)c3ccc(F)cc3)nc2n1 | -7.01 | – |
| CCn1c(SCC(=O)Nc2ccc3c(c2)OCCO3)nc2c(c1=O)SC(C)C2 (stereo not drawn) | 6.59 | – |
| CCN(CC)C(=O)C(=O)c1cn(CC(=O)NCc2ccc3c(c2)OCO3)c2ccccc12 | 30.1 | – |
| CCc1nc2cccnc2n1-c1ccc(C(=O)O)cc1 | -9.55 | – |
| COc1ccc(F)cc1S(=O)(=O)N1CCCCC1 | -25.6 | – |
| COC(=O)c1ccc(Nc2ncnc3sccc23)cc1 | 38 | – |
| O=C(NCc1ccco1)c1ccc([N+](=O)[O-])cc1Cl | -5.31 | – |
| COc1ccc2oc(=N)c(C(=O)Nc3ccc(Br)cc3)cc2c1 | 257 | – |

| Compound | activity change, negative = inhibition [%] | Potency |
| --- | --- | --- |
| CCOC(=O)Cn1c(O)c(N=NC(=O)CNC(=O)Cc2ccccc2)c2ccccc21 | 18.9 | – |
| CCn1nc(C(=O)Nc2ccc(N3CCOCC3)cc2)c2ccccc2c1=O | -1.95 | – |
| COc1ccc(C(C(=O)NC(C)(C)C)N(Cc2ccc(F)cc2)C(=O)CCC(=O)Nc2cc(C)on2)cc1 (stereo not drawn) | 10.8 | – |
| COc1ccccc1NC(=O)C1=C(C)NC(=O)NC1c1ccc(C)s1 (stereo not drawn) | – | 6.57 µM (active) |
| CCOC(=O)CN1C(=O)C(=O)c2cc(C)ccc21 | 125 | – |
| COc1ccc(NC(=O)CCNS(=O)(=O)c2ccc3c(c2)c(=O)n(C)c(=O)n3C)cc1OC | 65 | – |
| CCOC(=O)C1(S(=O)(=O)c2ccc(Cl)cc2)CCN(Cc2ccccc2)CC1 | – | 2.94 µM (active) |
| CN(CCC1CCOCC1)C(=O)CC1C(=O)NCCN1Cc1cccc(F)c1 (stereo not drawn) | 81.9 | – |
| Cc1ccc(N2CC(C(=O)Nc3cc(Cl)ccc3-n3cncn3)CC2=O)cc1 (stereo not drawn) | 19 | – |
| CC1CCCN(CC(O)COCc2ccccc2)C1 (stereo not drawn) | 33.6 | – |
| CCCOc1ccc(CN(CCO)CCO)cc1C(=O)OC | – | 8.28 µM (active) |
| Cc1cc(NC(=O)Nc2c[nH]c(=O)[nH]c2=O)ccc1Br | 40.8 | – |
| O=C(NCCCn1ccnc1)/C(=C\c1ccccc1F)NC(=O)c1ccccc1 | 22.2 | – |
| Cc1ccc(NC(=O)C(CC(=O)O)C2CCCO2)c(C)c1 (stereo not drawn) | 8.69 | – |
| Cc1cccc(-n2c(=O)c3c(C)c(C)sc3n(CC(N)=O)c2=O)c1 | 32.2 | – |
| CC1CCN(C(=O)COC(=O)c2cc(=O)[nH]c3ccccc23)CC1 | 2.14 | – |
| CCOC(=O)C1=C(N)N2C(=O)C(C)SC2=C(C(=O)OCC)C1c1cc(OC)c(OC)c(OC)c1 (stereo not drawn) | -1.9 | – |
| c1ccc(CCC2=NCCn3cccc32)cc1 | – | 14.7 µM (active) |
| O=C(O)CCC(=O)Nc1ccc(OCC2CCCO2)cc1 (stereo not drawn) | 0 | – |
| C=CC(COCc1ccccc1)N(Cc1ccccc1)S(=O)(=O)c1ccccc1Br (stereo not drawn) | – | 9.28 µM (active) |
| CCCCn1c(N)c(N(CC)C(=O)c2ccc(N(C)S(=O)(=O)c3ccc(C)cc3)cc2)c(=O)[nH]c1=O | -16.1 | – |
| Cc1ccc2c(c1)C1CN(C)CCC1N2C(=O)Cn1nnc(-c2ccccc2F)n1 (stereo not drawn) | 27.2 | – |
| COCCn1c(SCC(=O)Nc2ccccc2F)nc2c(c1=O)SCC2 | – | 14.7 µM (active) |

| Compound | activity change, negative = inhibition [%] | Potency |
| --- | --- | --- |
| O=C(Nc1nnc(SCc2c(Cl)cccc2Cl)s1)c1cccc([N+](=O)[O-])c1 | 1.35 | – |
| COCCN1C(=O)C(=O)/C(=C(/O)c2ccc(S(=O)(=O)N3CCCCC3)cc2)C1c1ccc(OC)c(OC)c1 (stereo not drawn) | – | 9.28 µM (active) |
| Nc1cc(OC(=O)c2ccccc2Br)nn1S(=O)(=O)c1ccccc1 | 48.3 | – |
| CCOC(=O)c1c(C)oc2ccc(OCC(=O)N(CC)CC)cc12 | 3.22 | – |
| Cc1ccc(NC(=S)NCCc2ccc(Cl)cc2)c(C)c1 | -9.71 | – |
| Cn1c(SCC(=O)Nc2nccs2)nnc1-c1cccnc1 | 1.62 | – |
| COc1cc([N+](=O)[O-])ccc1NC(=O)COC(=O)CCOc1ccc(C)cc1 | -0.415 | – |
| CCCCn1c(N)c(N(CCOC)C(=O)c2cccc(S(=O)(=O)N(C)c3ccccc3)c2)c(=O)[nH]c1=O | -3.71 | – |
| CC(C)OC(=O)CN1C(=O)C(=O)c2ccccc21 | – | 2.08 µM (active) |
| CCOc1ccc(CNC(=O)C2CCCN(c3nnc(C)c4c(C)n(-c5ccccc5)nc34)C2)cc1 (stereo not drawn) | -5.12 | – |
| O=C(Nc1nnc(CCN2CCCCC2)s1)c1cccc(Cl)c1 | 29.8 | – |
| COc1cc2c(cc1OC)CN(C(=O)c1ccc(S(=O)(=O)N3CCCCCC3)cc1)CC2 | – | 0.465 µM (active) |
| Cc1cccc2c1cnn2C(=O)CCC(=O)NC1CCCCC1 | – | 13.1 µM (active) |
| Cc1ccc(S(=O)(=O)n2nc(OC(=O)C(C)(C)C)cc2N)cc1 | 0 | – |
| O=C(Nc1cccc(F)c1)NC1CCCc2ccccc21 (stereo not drawn) | -14.7 | – |
| Cc1nn(C)c(C)c1C(C)NC(=O)c1ccc(OC2CCN(Cc3ccccn3)CC2)cc1 (stereo not drawn) | -23.8 | – |
| COc1ccc(CN2C3CCCC2CC(NC(=O)c2cccc(F)c2)C3)cc1 (stereo not drawn) | -95.4 | – |
| CCN(Cc1ccccc1)C(=O)CCS(=O)(=O)c1ccc2c(c1)oc(=O)n2C | 7.96 | – |
| CS(=O)(=O)N(CC(=O)Nc1ccc(F)cc1)C1CCCCC1 | 19.4 | – |
| COc1ccccc1NC(=O)C1=C(C)Nc2ncnn2C1c1ccc(C)o1 (stereo not drawn) | -29.5 | – |
| CCCOC(=O)c1[nH]c2c(c1C)C(=O)CC(c1cccs1)C2 (stereo not drawn) | – | 9.28 µM (active) |
| COC(=O)c1ccc(NC(=O)c2cc(Cl)ccc2OC)cc1 | 0 | – |
